Records with an inconclusive call do not appear. A call without a number means that no potency is given here. Activity calls are given as the source filed them. Calls follow the shape of the dose curve; as a rule, active = well fitted inhibition curve with a large enough effect; inconclusive = small, poorly fitted or top-dose-only effect; inactive = flat fitted curve, though single readings scatter.
Assay: qHTS to identify inhibitors of the type 1 interferon - major histocompatibility complex class I in skeletal muscle: primary screen against the NCATS Pharmaceutical Collection (AID 1347407)
Settings: human skeletal muscle cells, IFN-b-induced MHC-I HiBiT luminescence, 24 h; series mostly up to 45.9 µM
Excerpt: Assay Submitter (PI): Travis B. Kinder Ph.D. & James Inglese Ph.D.
Assay Development and Screening Technology Laboratory (ADST)
National Center for Advancing Translational Sciences (NCATS), Rockville, MD
National Institute of Health (NIH), Bethesda, Maryland
Idiopathic inflammatory myopathies, collectively referred to as myositis, are a group of rare autoimmune diseases characterized by skeletal muscle inflammation, weakness, and usually accompanied by systemic pathologies of the skin, lungs, or vasculature. Current immunosuppressive therapies and glucocorticoids are often not curative and are accompanied by harsh side effects, especially in children with juvenile myositis. We initiated a drug repurposing and development program to identify more targeted, less toxic therapeutics to treat myositis. Although its cause is not known, muscle from a subset of patients have an abundance of the inflammatory type 1 interferon (IFN) and a down-stream product major histocompatibility complex class I (MHC class I), which are both thought to contribute to damage and weakness. We conducted quantitative high throughput screening on 6,576 compounds (4,679 unique) through a series of cell-based assays to identify those that inhibit the IFN-stimulated expression of MHC class I in muscle precursor cells (myoblasts). The compound identification and evaluation strategy utilized a primary screen with reporter-tagged MHC class I in genome-engineered myoblasts, ATP content counter screen for viability, HLA-ABC immunofluorescence secondary screen, and HLA-B RT-qPCR tertiary screen.
The primary screen utilized CRISPR/Cas9 genome-engineering of immortalized human myoblasts, C25cl48, where a pro-luminescent reporter HiBit was fused to the C-terminus of endogenous MHC class I allele HLA-B*08:01 (HLA-B HiBit myoblasts). HiBit is an 11 amino acid fragment of NanoLuc luminescent reporter (Promega Corporation), and when complexed to the larger LgBit fragment, the reconstituted enzyme produces light in the presence of furimazine substrate (Schwinn et al., 2018). Briefly, HLA-B HiBit myoblasts were plated into 1536-well plates, treated with 4.0 ng/ml human IFN-beta and 2,816 compounds from the NCATS Pharmaceutical Collection (NPC) that contains all drugs approved in the US, EU, and Japan (Huang et al., 2011) in an 8-point, 1:5 titration with a high final concentration of 46 uM. After 24 hrs of treatment, cells were assayed by Nano-Glo HiBiT Lytic Detection System (Promega) and luminescence measured by a ViewLux 1430 Ultra HTS (Perkin Elmer).
Huang R, Southall N, Wang Y, Yasgar A, Shinn P, Jadhav A, Nguyen D-T, Austin CP. 2011. The NCGC pharmaceutical collection: a comprehensive resource of clinically approved drugs enabling repurposing and chemical genomics. Sci Transl Med 3:80ps16. doi:10.1126/scitranslmed.3001862
Schwinn MK, Machleidt T, Zimmerman K, Eggers CT, Dixon AS, Hurst R, Hall MP, Encell LP, Binkowski BF, Wood K V. 2018. CRISPR-Mediated Tagging of Endogenous Proteins with a Luminescent Peptide. ACS Chem Biol 13:467-474. doi:10.1021/acschembio.7b00549
PROTOCOL TABLE (as described by Inglese et al., 2007)
SEQUENCE No. (e.g., 1, 2, 3, etc.); […] (e.g., Cells, Incubation, Reagent, etc.); VALUE; DESCRIPTION
1a; Cells; 5 uL; Use a Multidrop Combi (Thermo Scientific) to seed 350 cells/well into nine Greiner 1536 well white/solid bottom, high base, TC plates in 5 ul/well of iHSKM growth medium (GM) without dexamethasone into columns 1+2. Add metal lids with gas-exchange holes
1b; Cells; 5 uL; Use a Multidrop Combi (Thermo Scientific) to seed 350 cells/well into nine Greiner 1536 well white/solid bottom, high base, TC plates in 5 ul/well of iHSKM GM without dexamethasone + 4 ng/ml IFN-b into columns 3 - 48. Add metal lids with gas-exchange holes
2; Incubate; 1 hr; Incubate at 37 C, 5% CO2, 95% RH
[…]

Row | SMILES | Potency | activity change, negative = inhibition
1 | CCN(CC)C(=O)Nc1ccc(OCC(O)CNC(C)(C)C)c(C(C)=O)c1 (stereo not given) | inactive | –
2 | CN1[C@@H]2CC[C@H]1CC(OC(=O)C(O)c1ccccc1)C2 (stereo not given in full) | inactive | –
3 | O=C1c2c(O)cccc2Cc2cccc(O)c21 | inactive | –
4 | Oc1cccc(O)c1 | inactive | –
5 | CC(C)C(=O)c1c(C(C)C)nn2ccccc12 | inactive | –
6 | CC(C)c1c(C(=O)Nc2ccccc2)c(-c2ccccc2)c(-c2ccc(F)cc2)n1CC[C@@H](O)C[C@@H](O)CC(=O)O | inactive | –
7 | C/C(=C(\CCOP(=O)(O)O)SC(=O)c1ccccc1)N(C=O)Cc1cnc(C)nc1N | – | -12.9% [at 3.83 µM] (inactive)
8 | CC(C)(C)NCC(O)COc1ccc(NC(=O)NC2CCCCC2)cc1 (stereo not given) | inactive | –
9 | C[C@@H]1CCN(C(=O)[C@H](CCCN=C(N)N)NS(=O)(=O)c2cccc3c2NC[C@H](C)C3)[C@@H](C(=O)O)C1 | inactive | –
10 | Cn1c(=O)c2c(ncn2CC2OCCO2)n(C)c1=O | inactive | –
11 | CNC(=O)Oc1ccc2c(c1)[C@]1(C)CCN(C)[C@@H]1N2C | inactive | –
12 | CN1[C@@H]2CC(OC(=O)[C@H](CO)c3ccccc3)C[C@H]1[C@@H]1O[C@@H]12 (stereo not given in full) | inactive | –
13 | COc1ccc(Cl)cc1C(=O)NCCc1ccc(S(=O)(=O)NC(=O)NC2CCCCC2)cc1 | inactive | –
14 | Nc1ncnc2c1ncn2[C@@H]1O[C@H](CO)[C@@H](O)[C@H]1O | inactive | –
15 | COc1ccc(S(=O)(=O)Nc2nnc(CC(C)C)s2)cc1 | inactive | –
16 | CC1=C(C/C=C(\C)CCC[C@H](C)CCC[C@H](C)CCCC(C)C)C(=O)c2ccccc2C1=O | inactive | –
17 | CCCc1c(OCCCCc2nn[nH]n2)ccc(C(C)=O)c1O | inactive | –
18 | NC(=O)N/N=C/c1ccc([N+](=O)[O-])o1 | inactive | –
19 | [O-][n+]1cccc(CO)c1 | inactive | –
20 | CCC(=O)c1ccc(O)cc1 | inactive | –

Row | SMILES | Potency | activity change, negative = inhibition
21 | Cc1cc2c(cc1S(N)(=O)=O)S(=O)(=O)CCC2 | inactive | –
22 | O=C(O)[C@@H]1CSCN1 | inactive | –
23 | NC(N)=NCCC[C@H](N)C(=O)O | – | -4.76% [at 3.83 µM] (inactive)
24 | CN(C)CCCN1c2ccccc2Sc2ccc(Cl)cc21 | inactive | –
25 | O=c1cc(CO)occ1O | inactive | –
26 | C[C@]12C[C@H](O)[C@H]3[C@@H](CCC4=CC(=O)CC[C@@]43C)[C@@H]1CC[C@@H]2C(=O)CO | inactive | –
27 | Cc1cc(O)cc2c1O[C@](C)(CCC[C@H](C)CCC[C@H](C)CCCC(C)C)CC2 | inactive | –
28 | O=C1N=C(O)CN1/N=C/c1ccc(-c2ccc([N+](=O)[O-])cc2)o1 | inactive | –
29 | CCCCOC(=O)c1ccc(O)cc1 | inactive | –
30 | OCC(O)CN1CCN(c2ccccc2)CC1 (stereo not given) | inactive | –
31 | C[C@H](NC(CCc1ccccc1)C(=O)O)C(=O)N1CCC[C@H]1C(=O)O (stereo not given in full) | inactive | –
32 | CCN(CC)C(C)CN1c2ccccc2Sc2ccccc21 (stereo not given) | inactive | –
33 | Cn1cc[nH]c1=S | inactive | –
34 | NC(=O)c1ncn([C@@H]2O[C@H](CO)[C@@H](O)[C@H]2O)n1 | inactive | –
35 | CCC(=O)Nc1ccc(O)cc1 | inactive | –
36 | CC(COc1ccccc1)NC(C)C(O)c1ccc(O)cc1 (stereo not given) | inactive | –
37 | N[C@@H](CSCCCO)C(=O)O | inactive | –
38 | CN(N=O)C(=O)N[C@@H]1[C@@H](O)[C@H](O)[C@@H](CO)O[C@@H]1O | inactive | –
39 | CC(C)(O)c1ccccc1CC[C@@H](SCC1(CC(=O)O)CC1)c1cccc(/C=C/c2ccc3ccc(Cl)cc3n2)c1 | inactive | –
40 | O=S(=O)(O)NC1CCCCC1 | inactive | –

Reference: PubChem BioAssay (NCATS)
